Key:
Test in all cases: growth AUC relative to DMSO control (median of replicates) (fraction); higher = more growth (less inhibition), active = hit call of the paper
Conditions in all cases: 20 µM; 24 h;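 active = AUC reduced over 20% with Padj below 0.05 in at least 2 of 3 replicates; inactive = otherwise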
[1] = test system: Akkermansia muciniphila
Procedure, shortened: (§1)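 Area under the growth curve was normalised to the plate median of solvent-only wells, or to row and column medians on the industrial chemical plate. Growth curves came from anaerobic gut bacterial monocultures in mGAM at 37 °C, seeded at OD600 0.05 with 20 µM compound (1% DMSO), and read at OD600 hourly for 24 h with the minimum OD set to 0. The value is the median of three biological replicates grown on separate days.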

[2] = test system: Bacteroides caccae
Procedure, shortened: as §1

[3] = test system: Bacteroides clarus
Procedure, shortened: as §1

[4] = test system: Bacteroides dorei
Procedure, shortened: as §1

[5] = test system: Bacteroides stercoris
Procedure, shortened: as §1

[6] = test system: Bacteroides thetaiotaomicron
Procedure, shortened: as §1

[7] = test system: Bacteroides uniformis
Procedure, shortened: as §1

[8] = test system: Bifidobacterium longum subsp. longum
Procedure, shortened: as §1

[9] = test system: Clostridium difficile
Procedure, shortened: as §1

[10] = test system: Collinsella aerofaciens
Procedure, shortened: as §1

[11] = test system: Coprococcus comes
Procedure, shortened: as §1

[12] = test system: Escherichia coli ED1a
Procedure, shortened: as §1

[13] = test system: Escherichia coli IAI1
Procedure, shortened: as §1

[14] = test system: Eubacterium rectale
Procedure, shortened: as §1

[15] = test system: Fusobacterium nucleatum subsp. animalis
Procedure, shortened: as §1

[16] = test system: Lactobacillus gasseri
Procedure, shortened: as §1

[17] = test system: Lactobacillus paracasei
Procedure, shortened: as §1

[18] = test system: Odoribacter splanchnicus
Procedure, shortened: as §1

[19] = test system: Parabacteroides distasonis
Procedure, shortened: as §1

[20] = test system: Parabacteroides merdae
Procedure, shortened: as §1

Measured: growth AUC

CCN(CC)C(=O)SCc1ccc(Cl)cc1
inactive: [1] 0.879 | [2] 0.98 | [3] 0.954 | [4] 0.978 | [5] 1.12 | [6] 0.91 | [7] 0.973 | [8] 0.948 | [9] 1.02 | [10] 0.948 | [11] 0.966 | [12] 1.01 | [13] 1.01 | [14] 0.921 | [15] 0.957 | [16] 1.08 | [17] 0.879 | [18] 0.937 | [19] 0.943 | [20] 0.972

CCCSP(=O)(OCC)Oc1ccc(Br)cc1Cl (stereo not given)
inactive: [1] 0.944 | [2] 0.864 | [3] 0.95 | [4] 0.985 | [5] 1.17 | [6] 0.901 | [7] 0.881 | [8] 1.06 | [9] 1.03 | [10] 0.972 | [11] 1.01 | [12] 1.01 | [13] 1.04 | [14] 0.993 | [15] 1.11 | [16] 0.976 | [17] 1.1 | [18] 1.04 | [19] 0.871 | [20] 0.994

CC(C)(C)C(=O)C(Oc1ccc(Cl)cc1)n1cncn1 (stereo not given)
inactive: [1] 1.04 | [2] 0.993 | [3] 1 | [4] 1.01 | [5] 1.1 | [6] 0.999 | [7] 0.978 | [8] 1.02 | [9] 1.03 | [10] 1.01 | [11] 1.03 | [12] 1.02 | [13] 1.02 | [14] 1.05 | [15] 0.974 | [16] 1.05 | [17] 1.02 | [18] 1.04 | [19] 1.03 | [20] 0.985

CCOC(=O)OC1=C(c2cc(C)ccc2C)C(=O)NC12CCC(OC)CC2 (stereo not given)
inactive: [1] 0.953 | [2] 1 | [3] 0.995 | [4] 0.996 | [5] 1.04 | [6] 0.971 | [7] 0.982 | [8] 0.996 | [9] 0.977 | [10] 0.997 | [11] 0.998 | [12] 1.01 | [13] 0.983 | [14] 1.01 | [15] 0.965 | [16] 0.993 | [17] 0.992 | [18] 0.969 | [19] 0.981 | [20] 1.03

COC(=O)c1ccccc1S(=O)(=O)NC(=O)Nc1nc(C)cc(C)n1
inactive: [1] 1.07 | [2] 0.962 | [3] 0.988 | [4] 0.968 | [5] 0.859 | [6] 0.979 | [7] 1.02 | [8] 1.1 | [9] 1 | [10] 0.949 | [11] 1 | [12] 0.993 | [13] 0.985 | [14] 1.07 | [15] 1 | [16] 0.94 | [17] 0.948 | [18] 1.07 | [19] 1.04 | [20] 0.987

Oc1c(Cl)c(Cl)cc(Cl)c1Cl
active: [3] 0.726 | [7] 0.636 | [13] 0.746 | [18] 0.666 | [19] 0.637
inactive: [1] 0.834 | [2] 0.81 | [4] 0.758 | [5] 0.684 | [6] 0.794 | [8] 0.974 | [9] 0.941 | [10] 0.941 | [11] 0.971 | [12] 0.917 | [14] 0.947 | [15] 0.923 | [16] 0.936 | [17] 1.02 | [20] 0.786

Fc1ccc(Oc2ccnc3cc(Cl)cc(Cl)c23)cc1
inactive: [1] 0.94 | [2] 0.899 | [3] 0.918 | [4] 1.05 | [5] 0.806 | [6] 0.887 | [7] 0.875 | [8] 0.905 | [9] 1.08 | [10] 0.967 | [11] 0.969 | [12] 0.977 | [13] 0.97 | [14] 0.845 | [15] 0.921 | [16] 0.984 | [17] 0.672 | [18] 1 | [19] 0.966 | [20] 0.876

O=C(NC(=O)c1c(F)cccc1F)Nc1cc(Cl)c(OC(F)(F)C(F)F)c(Cl)c1
inactive: [1] 1.17 | [2] 1 | [3] 0.954 | [4] 0.967 | [5] 1.05 | [6] 0.998 | [7] 0.956 | [8] 0.999 | [9] 0.967 | [10] 0.994 | [11] 0.96 | [12] 0.965 | [13] 0.982 | [14] 0.892 | [15] 0.877 | [16] 0.986 | [17] 0.62 | [18] 0.983 | [19] 0.994 | [20] 0.992

Oc1cc(Cl)c(Cl)cc1Cl
inactive: [1] 0.97 | [2] 0.934 | [3] 0.945 | [4] 0.936 | [5] 0.913 | [6] 0.986 | [7] 0.992 | [8] 1.02 | [9] 0.929 | [10] 0.922 | [11] 0.983 | [12] 0.978 | [13] 0.938 | [14] 0.97 | [15] 1 | [16] 0.843 | [17] 0.971 | [18] 1.12 | [19] 0.962 | [20] 0.927

COP(=O)(OC)Oc1ccc(SC)c(C)c1
inactive: [1] 0.861 | [2] 0.994 | [3] 0.978 | [4] 1.03 | [5] 0.981 | [6] 0.979 | [7] 0.982 | [8] 1 | [9] 0.999 | [10] 0.993 | [11] 0.991 | [12] 1 | [13] 1.02 | [14] 0.96 | [15] 0.986 | [16] 1.1 | [17] 1 | [18] 0.994 | [19] 1.02 | [20] 1.05

COc1nc(C)nc(NC(=O)NS(=O)(=O)c2ccccc2CCC(F)(F)F)n1
inactive: [1] 0.874 | [2] 0.985 | [3] 1.01 | [4] 0.992 | [5] 0.978 | [6] 0.948 | [7] 0.978 | [8] 0.966 | [9] 0.992 | [10] 0.966 | [11] 0.967 | [12] 0.997 | [13] 0.976 | [14] 0.954 | [15] 0.992 | [16] 1.06 | [17] 1 | [18] 0.962 | [19] 1.01 | [20] 1

CP(=O)(O)CC(=O)O
inactive: [1] 1.01 | [2] 0.959 | [3] 0.96 | [4] 1.02 | [5] 0.929 | [6] 0.992 | [7] 0.997 | [8] 1.04 | [9] 1.1 | [10] 1.04 | [11] 0.991 | [12] 0.984 | [13] 1 | [14] 1.07 | [15] 0.945 | [16] 1.02 | [17] 0.871 | [18] 0.978 | [19] 0.979 | [20] 0.982

c1nc[n]([Sn]([CH]2CCCCC2)([CH]2CCCCC2)[CH]2CCCCC2)n1
active: [20] 0.746
inactive: [1] 1.02 | [2] 0.997 | [3] 0.86 | [4] 0.939 | [5] 0.935 | [6] 0.955 | [7] 0.901 | [8] 0.506 | [9] 0.951 | [10] 0.814 | [11] 0.723 | [12] 1.06 | [13] 1.06 | [14] 0.908 | [15] 1.03 | [16] 1.03 | [17] 0.972 | [18] 1.03 | [19] 0.927

O=c1[nH]c2c(c(=O)n1C1CCCCC1)CCC2
inactive: [1] 0.895 | [2] 1.01 | [3] 0.944 | [4] 0.957 | [5] 0.925 | [6] 0.978 | [7] 0.972 | [8] 0.963 | [9] 0.972 | [10] 0.95 | [11] 0.945 | [12] 0.99 | [13] 0.987 | [14] 0.899 | [15] 0.834 | [16] 0.923 | [17] 1.02 | [18] 0.98 | [19] 0.999 | [20] 0.973

CC(=O)CC(c1ccco1)c1c(O)c2ccccc2oc1=O (stereo not given)
inactive: [1] 0.866 | [2] 1.01 | [3] 0.957 | [4] 1 | [5] 1 | [6] 0.98 | [7] 0.968 | [8] 0.95 | [9] 1.02 | [10] 0.967 | [11] 1.01 | [12] 0.994 | [13] 0.987 | [14] 0.985 | [15] 0.986 | [16] 1.03 | [17] 1.05 | [18] 0.978 | [19] 0.958 | [20] 1.01

O=[N+]([O-])c1ccc(Oc2ccc(Cl)cc2Cl)cc1
inactive: [1] 1.09 | [2] 0.959 | [3] 0.971 | [4] 0.973 | [5] 1.09 | [6] 0.99 | [7] 0.931 | [8] 0.972 | [9] 0.97 | [10] 0.998 | [11] 0.988 | [12] 0.99 | [13] 0.983 | [14] 1.07 | [15] 1 | [16] 0.789 | [17] 0.976 | [18] 0.946 | [20] 0.967
active: [19] 0.655
